Over roughly 18,000 sequences, “TetR repression strength (sort-seq, GFP reporter)” has its median near 0.23; the highest 2% begin near 0.68. The entries come from a sample that favours the highest values as a whole.
Each sequence was assayed against TetR (class B, Tn10) (UniProt P04483) (assay: TetR repression strength (sort-seq, GFP reporter) (relative to tetO2 = 1); higher = stronger repression). Conditions: E. coli.
In short: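 Escherichia coli SIG10-MAX cells carried a low-copy plasmid library in which eight operator positions were randomized between a constitutive promoter and sfGFP, and TetR was expressed constitutively. After 5 h of growth at 37 °C in LB with 50 µg/mL chloramphenicol, 10^6 cells were FACS-sorted into 13 fluorescence bins, and each bin was Illumina-sequenced. Repression strength was the top bin index plus one minus the read-weighted mean bin, divided by the value for the unaltered operator. Across three independent transformations, only library members with ≥30 reads in every replicate and a CV ≤0.5 were averaged.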

Sequence of TetR (class B, Tn10) (P04483 whole entry): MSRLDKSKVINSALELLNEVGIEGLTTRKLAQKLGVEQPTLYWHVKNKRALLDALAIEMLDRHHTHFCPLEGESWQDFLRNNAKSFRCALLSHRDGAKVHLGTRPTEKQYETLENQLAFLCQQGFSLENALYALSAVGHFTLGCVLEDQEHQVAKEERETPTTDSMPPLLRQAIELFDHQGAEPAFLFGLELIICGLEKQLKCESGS

Sequence	TetR repression strength
TCCCAGAAAGTGGCGGAGA	0.316
TCCCGACCAGTTTCGGAGA	0.0546
TCCCCCATAGTCAGGGAGA	0.312
TCCCCAAAAGTTTGTGAGA	0.0341
TCCCTAAGAGTACTGGAGA	0.401
TCCCTATGAGTAGTGGAGA	0.707
TCCCTTTCAGTGATAGAGA	0.785
TCCCGAAGAGTAAGTGAGA	0.207
TCCCCGTCAGTGTGCGAGA	0.333
TCCCGTAGAGTGCAAGAGA	0.396
TCCCGTCTAGTTCTGGAGA	0.687
TCCCTTTAAGTTCTCGAGA	0.271
TCCCTATTAGTGAGTGAGA	0.762
TCCCTTGTAGTTGAAGAGA	0.148
TCCCTTCAAGTCATTGAGA	0.0199
TCCCGTACAGTTGATGAGA	0.2
TCCCTTTCAGTGAGTGAGA	0.488
TCCCTGATAGTGATCGAGA	0.362
TCCCTTTCAGTTACAGAGA	0.363
TCCCTGCAAGTGGAAGAGA	0.276
TCCCCGCCAGTCTAGGAGA	0.681
TCCCCTGTAGTAGGGGAGA	0.261
TCCCCACCAGTCAATGAGA	0.315
TCCCGCGCAGTCAGTGAGA	0.415
TCCCTGCGAGTGGAGGAGA	1.08
TCCCGAACAGTGTGTGAGA	0.161

Sequence	TetR repression strength
TCCCCGCGAGTGACAGAGA	0.569
TCCCAGCGAGTCCAGGAGA	0.27
TCCCTTGGAGTGGTAGAGA	0.172
TCCCCAGTAGTCCCTGAGA	0.945
TCCCACTTAGTTGGGGAGA	0.201
TCCCATGCAGTTTGGGAGA	1.07
TCCCATTAAGTGCATGAGA	0.106
TCCCCCTGAGTAGTAGAGA	0.207
TCCCAGTGAGTCGCAGAGA	0.0941
TCCCTTTTAGTGTGGGAGA	0.317
TCCCCATCAGTAACGGAGA	0.304
TCCCCAGCAGTGATTGAGA	1.1
TCCCGTCAAGTGGATGAGA	0.109
TCCCTTTCAGTGTTAGAGA	0.459
TCCCCTGGAGTCGGGGAGA	0.222
TCCCGTTCAGTGATCGAGA	0.724
TCCCTATTAGTTGGGGAGA	0.483
TCCCATTGAGTTGCTGAGA	0.153
TCCCGTCGAGTTTTTGAGA	0.363
TCCCAAAGAGTGGAGGAGA	0.388
TCCCAATCAGTGTAAGAGA	0.74
TCCCATTGAGTTCGAGAGA	0.29
TCCCTATTAGTGACTGAGA	0.345
TCCCTAATAGTGCTTGAGA	1.01
TCCCATTTAGTCTGTGAGA	0.192
TCCCGGTAAGTGATGGAGA	0.338

Sequence	TetR repression strength
TCCCAACCAGTCCCGGAGA	0.12
TCCCCATCAGTTCCTGAGA	0.721
TCCCGAGTAGTTAAGGAGA	0.21
TCCCATTCAGTATCGGAGA	0.159
TCCCGGGGAGTGTCCGAGA	0.125
TCCCATTAAGTGAGAGAGA	0.478
TCCCTATCAGTTACCGAGA	0.663
TCCCGTCGAGTGAAGGAGA	0.311
TCCCAGGGAGTCAGTGAGA	0.319
TCCCGTTTAGTGTTTGAGA	0.0592
TCCCCAAGAGTCTTGGAGA	0.193
TCCCTATCAGTTCGTGAGA	0.423
TCCCGTCGAGTAAAGGAGA	0.22
TCCCAAGGAGTGGTAGAGA	1.18
TCCCCGGTAGTTTGCGAGA	0.971
TCCCACGAAGTAATAGAGA	0.379
TCCCCTCGAGTGTGTGAGA	0.125
TCCCAAATAGTGGGAGAGA	0.214
TCCCCGTGAGTCTGAGAGA	0.215
TCCCATTGAGTCCTAGAGA	0.304
TCCCTGATAGTCTTGGAGA	0.231
TCCCTGTCAGTGTCGGAGA	0.388
TCCCCCTCAGTTGATGAGA	0.262
TCCCTGATAGTTTTCGAGA	0.301
TCCCTGTCAGTGCCGGAGA	1.03
TCCCAGGGAGTAGGGGAGA	0.204

Sequence	TetR repression strength
TCCCGGATAGTGTCGGAGA	0.141
TCCCGCTCAGTGACAGAGA	0.715
TCCCTTGCAGTTACCGAGA	0.874
TCCCCGAGAGTGTGTGAGA	0.248
TCCCACGGAGTCTGGGAGA	0.0855
TCCCATCCAGTGATAGAGA	0.626
TCCCGTCTAGTTTGCGAGA	0.277
TCCCTGTCAGTCACCGAGA	0.664
TCCCTCGGAGTGTGCGAGA	0.09
TCCCAATCAGTGAGAGAGA	0.538
TCCCCAAGAGTAAATGAGA	0.368
TCCCGATTAGTAAGGGAGA	0.207
TCCCGGGGAGTTATCGAGA	0.161
TCCCTCTGAGTGCTCGAGA	0.315
TCCCAGCGAGTTAGAGAGA	0.815
TCCCAGTGAGTGCTCGAGA	0.0229
TCCCTCTCAGTGATGGAGA	0.546
TCCCTAAAAGTCTACGAGA	0.16
TCCCAAATAGTCGTGGAGA	0.415
TCCCGGGCAGTGCCTGAGA	0.283
TCCCTTAGAGTCCTGGAGA	0.0777
TCCCACTTAGTTGCTGAGA	0.19
TCCCAGGCAGTTGACGAGA	0.698
TCCCTATCAGTTATAGAGA	0.809
TCCCTATGAGTGAGCGAGA	0.278
TCCCTTGGAGTCGGCGAGA	0.0727

Sequence	TetR repression strength
TCCCGGTCAGTGAAGGAGA	0.236
TCCCTCCCAGTGATAGAGA	0.561
TCCCGTATAGTGGGGGAGA	0.0618
TCCCAATCAGTGTCAGAGA	0.335
TCCCGTGCAGTGCCCGAGA	0.361
TCCCCTCAAGTTGGCGAGA	0.113
TCCCACTCAGTATGTGAGA	0.108
TCCCGACTAGTTAGCGAGA	0.682
TCCCGGAGAGTAGCGGAGA	0.287
TCCCTCTCAGTGTGGGAGA	0.234
TCCCAGTAAGTCGGGGAGA	0.698
TCCCATTCAGTGATCGAGA	0.731
TCCCCTAAAGTACAGGAGA	0.0737
TCCCTGTCAGTGCCAGAGA	0.324
TCCCAAATAGTGCTTGAGA	0
TCCCGCGGAGTCACTGAGA	0.415
TCCCAACTAGTCGTCGAGA	0.214
TCCCTTGTAGTCCGGGAGA	0.387
TCCCGGGTAGTCGAGGAGA	0.313
TCCCATGGAGTGTTAGAGA	0.246
TCCCGAGCAGTGCCAGAGA	0.684
TCCCTTACAGTTCCAGAGA	0.363
TCCCAAATAGTGTGGGAGA	0.459
TCCCTCATAGTGCTCGAGA	0.581
TCCCTATCAGTCGCCGAGA	0.455
TCCCGATGAGTTGCTGAGA	0.124

Sequence	TetR repression strength
TCCCCAGGAGTCCGGGAGA	0.332
TCCCTGTTAGTTGTAGAGA	0.271
TCCCTAACAGTAATAGAGA	0.569
TCCCTAGGAGTGCTGGAGA	0.382
TCCCGTACAGTTCATGAGA	1.18
TCCCATTAAGTGATCGAGA	0.344
TCCCGGGGAGTTACAGAGA	0.903
TCCCATGAAGTGTGTGAGA	0.127
TCCCAAACAGTTTGTGAGA	0.0981
TCCCGAGCAGTTGGTGAGA	0.317
TCCCTTCTAGTCCGTGAGA	0.468
TCCCGGTAAGTATTCGAGA	0.175
TCCCCGAGAGTCCTAGAGA	0.235
TCCCTGTCAGTCGGTGAGA	0.378
TCCCTTTTAGTGTATGAGA	0.271
TCCCATCTAGTGCGTGAGA	0.708
TCCCGGTCAGTGGTCGAGA	0.633
TCCCGGACAGTCGTCGAGA	0.892
TCCCTATCAGTGCCTGAGA	0.467
TCCCAGCGAGTGCAAGAGA	0.364
TCCCACCTAGTCTGCGAGA	0.302
TCCCCGCAAGTCTAGGAGA	0.739
TCCCGCAGAGTTAGAGAGA	0.5
TCCCTATCAGTTTTTGAGA	0.472
TCCCAGTGAGTGTCGGAGA	0.183
TCCCACCGAGTGAGAGAGA	0.43

Sequence	TetR repression strength
TCCCTGGAAGTAATCGAGA	0.241
TCCCGAGTAGTCACTGAGA	0.231
TCCCGGAGAGTTTCTGAGA	0.191
TCCCAGTAAGTCAGAGAGA	0.066
TCCCTATCAGTGGTAGAGA	1.01
TCCCGCGAAGTCAGAGAGA	0.382
TCCCAGTCAGTCCCAGAGA	0.365
TCCCAACTAGTAAATGAGA	0.567
TCCCGGGGAGTGGGCGAGA	0.225
TCCCACGCAGTAGGGGAGA	0.689
TCCCGATGAGTTAGGGAGA	0.296
TCCCTATGAGTTATAGAGA	0.439
TCCCATGGAGTCGGTGAGA	0.0966
TCCCGCCGAGTCGTCGAGA	1.24
TCCCTCTAAGTTGAGGAGA	0.0793
TCCCCAGGAGTCGGCGAGA	0.237
TCCCTTGCAGTGATCGAGA	0.654
TCCCACTTAGTGCGAGAGA	0.0746
TCCCCGCGAGTAGGGGAGA	0.245
TCCCAGACAGTCATTGAGA	0.375
TCCCTGAAAGTCTACGAGA	0.815
TCCCTGCCAGTCTAGGAGA	0.415
TCCCATTCAGTGCACGAGA	0.691
TCCCCGAAAGTCGCGGAGA	0.128
TCCCAGGGAGTGGGCGAGA	0.312
TCCCGCCAAGTCCGGGAGA	0.21

Sequence	TetR repression strength
TCCCGGTCAGTCTGTGAGA	0.287
TCCCCTTCAGTGAAGGAGA	0.702
TCCCGGTTAGTTACGGAGA	0.211
TCCCTTTCAGTTATTGAGA	0.55
TCCCAGACAGTGCTCGAGA	0.855
TCCCTAGCAGTTGTAGAGA	0.509
TCCCACTCAGTGAGGGAGA	0.255
TCCCGCTCAGTGTCAGAGA	0.244
TCCCCGGGAGTTAATGAGA	0.517
TCCCGTCGAGTCAGGGAGA	0.367
TCCCCCACAGTAAGAGAGA	0.158
TCCCAGGTAGTGGCGGAGA	0.176
TCCCGGGAAGTCCTCGAGA	0.985
TCCCCAAAAGTCTTGGAGA	0.681
TCCCTAGCAGTCTTCGAGA	0.495
TCCCGTGTAGTAAGGGAGA	0.307
TCCCTGTGAGTCTCAGAGA	0.365
TCCCAGGTAGTAATAGAGA	0.443
TCCCGTCGAGTGTTCGAGA	0.218
TCCCTTAAAGTACTCGAGA	1.16
TCCCGTCGAGTTCCGGAGA	0.977
TCCCGTCAAGTGGTTGAGA	0.152
TCCCGATCAGTGCTAGAGA	0.657
